The campaign covered roughly 55,000 sequences. About 2,800 (5.1%) were called active. No stated cut-off is given here; in the data, active = GI50 up to about 1.1 µM and inactive = higher. The list is a sample of the results. Potency and affinity values are given separately.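 Each compound was tested at five concentrations against cells in 96-well plates for 48 hours. GI50 marks 50% less growth.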

For the assay, the system named is SK-MEL-2. The assay can be described thus: NCI tumour cell line growth inhibition, 48 h.
“[Bis(aminomethyl)pentamethylenesilane]tetrachloropaltinum(IV), CHEMBL2146204” showed a GI50 of 5.71 µM. Turning to “[Bis(aminomethyl)dimethylsilane]tetrachloroplatinum(IV), CHEMBL2146190”, the GI50 amounted to 19.1 µM. On to “[Bis(aminomethyl)tetramethylenesilane]dichloropaltinum(II), CHEMBL2146205”, for which the GI50 was found to be 30.9 µM. For “[Bis(aminomethyl)dimethylsilane]dichloroplatinum (II), CHEMBL2146201” the value was 65.5 µM; for “[Bis(aminomethyl)ethylmethylsilane]tetrachloroplatinum(IV), CHEMBL2146192”, 5.5 µM. For CISPLATIN, CHEMBL11359, the GI50 stood at 5.07 µM. “mu-(1,7-nanodiamine-N,N')bis-(cis-aminedichloroplatimum (II)), CHEMBL2146215” showed a GI50 of 38.9 µM.

“[Bis(aminomethyl)tetramethylenesilane]tetrachloropaltinum(IV), CHEMBL2146189” showed a GI50 of 6.64 µM. For “[Bis(aminomethyl)diethylsilane]tetrachloroplatinum(IV), CHEMBL2146203” the value was 3.1 µM; for “[Bis(aminomethyl)pentamethylenesilane]dichloropaltinum(II), CHEMBL2146202”, 7.57 µM; for “cis-Bis[[(trimethylsilyl)methyl]amino]tetrachloroplatinum(IV), CHEMBL2146191”, 2.88 µM.

The record behind these values is ChEMBL document CHEMBL1201862, “PubChem BioAssay data set” (2004).
